Compound activity as filed in PubChem BioAssay.
AHR activator: AHR activators, primary screen, cell-based, luminescence, luciferase reporter, human; Aryl hydrocarbon receptor (Homo sapiens), P35869; AHR-responsive luciferase reporter cells; activation, % at 5 µM; 320,000 tested, 2.5% active; AID 2796, 2010; in the data active means activation above about 47%;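 further: 0% = vehicle wells and 100% = reference agonist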
FXN GAA850 act: FXN promoter activators, primary screen, cell-based, luciferase luminescence, HEK293 lucGAA850; HEK293 lucGAA850 FXN promoter luciferase reporter, 24 h; percent of 10 µM SAHA response; activation, % at 6 µM; 360,000 tested, 0.56% active; AID 540364, 2011;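 active means activation above the average of all compounds screened plus 3 SD, cutoff fixed separately per campaign, cut at about 7.5% in these data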;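 further: 0% = DMSO wells and 100% = 10 µM SAHA wells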
esBAF inh: Bmi1 luciferase reporter increase in mESCs, primary screen, esBAF inhibitor project, mouse ES cells, Bmi1 luciferase knock-in, single point | 24 h; 100% = twice the neutral-well signal | reporter increase, % at 12.5 µM | 350,000 tested, 2% active | AID 602393, 2012; in the data active means activation above about 40%; inconclusive means no clear call, values can overlap the other calls;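 further: 0% = median of the plate's neutral control wells and 100% = double that signal; a rise in the Bmi1 reporter signal indicates esBAF inhibition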
Wnt bcat act: Wnt/beta-catenin pathway activators, primary screen, cell-based, plate reader, single point; Wnt/beta-catenin reporter cell assay, activator; activation, % at 9.35 µM; 300,000 tested, 1.2% active; in the data active means activation above about 30%, passing the limit was not always enough; inconclusive means no clear call, values can overlap the other calls;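 further: 0% = neutral control wells and 100% = positive control wells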
MITF act: activators of MITF-driven TRPM1 promoter reporter, primary screen, cell-based, SK-MEL-5, luciferase, single point; SK-MEL-5 TRPM1-promoter luciferase, 24 h; % of positive control, neutral wells = 0; 300,000 tested, 0.75% active; activation, % at 12.5 µM; AID 588334, 2011;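 active means mean activation of at least 80% with every replicate also reaching 80%; inconclusive means mean reaches 80% but some replicate falls short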;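 further: 0% = neutral control wells and 100% = parthenolide positive control wells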
* marks the source's active call; other numbers are inactive results; u = inconclusive; x = no result given. Rows were chosen to be rich in hits. Some 4.2% of all compounds tested hit in one or more screens of this group.

SMILES | AHR activator | FXN GAA850 act | esBAF inh | Wnt bcat act | MITF act
O=[N+]([O-])c1cccc(C(=Nc2ccccc2)NO)c1 | 19 | 3 | x | x | -19
COC(=O)c1ccc(/C=N\N2CCN(c3ccccc3)CC2)cc1 | x | 2 | 29 | 4 | 12
Cc1ccc2nc(-c3cccc(Br)c3)c(Cc3cccc(Cl)c3)n2c1 | x | x | u | 36* | x
Cn1c(SCC(=O)Nc2ccc(F)cc2F)nnc1-c1cccnc1 | 48* | 1 | 7 | -2 | -13
COc1cc(/C=N/NC(=O)CC2(C)OCCCO2)ccc1OCc1ccccc1 | 20 | 3 | 42* | x | -1
O=C(Nc1ccc(-c2nc3ccccc3[nH]2)cc1)c1ccc2c(c1)OCO2 | 17 | 1 | 45* | -13 | -41
CCc1ccc(CNCCNC(=O)c2ccco2)cc1 | x | 3 | 36 | 42* | -7
O=c1oc2cc(OCc3ccc(F)cc3F)ccc2cc1-c1ccccn1 | -3 | -2 | 45* | x | 72
c1csc(-c2nc(CN3CCSCC3)cs2)c1 | 4 | 3 | -49 | 43* | -9
CC(=O)CCSc1ncnc2sc(-c3ccccc3)cc12 | 4 | 7 | 77* | 43* | 69
COc1cc(/C=N/NC(=O)CC2(C)OCCCO2)ccc1OCc1ccc(Cl)cc1Cl | 9 | 1 | x | x | 61
CC(C)(C)c1cc(C(=O)NNC(=O)Nc2ccccc2)n(Cc2ccccc2)n1 | -1 | 0 | -3 | -4 | -5
Clc1ccc(-c2nnc(-c3cccnc3)o2)cc1 | -7 | 3 | 47* | 9 | x
COc1cc(NC(=S)Nc2cccc(C)n2)cc(OC)c1OC | 69* | 1 | x | -5 | 2
CCOC(=O)/C(N=Nc1c(C)n(C)n(-c2ccccc2)c1=O)=C(\C)O | 45 | 1 | x | x | -15
COc1ccc(NC(=O)N[C@@H]2CC[C@@H](CCNS(=O)(=O)c3cccc(Cl)c3)O[C@H]2CO)cc1 | x | x | 4 | x | x
CCOc1cc2c3c(c1)C1(C(=O)N3C(C)(C)CC2C)C(C#N)=C(N)N2C(=C1C#N)Nc1ccccc12 (stereo not given) | 58* | 0 | x | x | -18
COc1cc(C2C(C#N)=C(C)NC3=C2C(=O)c2ccccc23)cc(OC)c1OC (stereo not given) | 113* | 4 | -20 | -1 | -77
Cc1cccc(NC(=S)/N=C(\N)Nc2nc(C)c3ccc(C)cc3n2)c1 | 57* | -1 | x | x | -26
Clc1cccc(CNc2ccn3nc(-c4cccs4)cc3n2)c1 | x | 3 | 59* | 49* | x
CCOC(=O)c1sc(=NC(=O)c2ccc(F)cc2)n(C)c1C | 6 | 8 | 27 | u | 58
NNC(=O)c1ccc(COc2ccc3c(c2)CCC3)o1 | 59* | 4 | x | x | 20
CC(=O)N1[C@@H]2c3ccc(-c4ccccc4)c(=O)n3C[C@@H]2[C@@H](CO)[C@@H]1C(=O)N(C)C | x | x | -4 | x | x
Brc1ccc(-c2nnc(-c3cccc(Br)c3)o2)cc1 | 8 | 2 | x | x | 78
Cc1ccsc1C(=O)OCc1nnc(-c2ccccc2)o1 | 7 | 3 | 63* | 13 | 96*
SMILES | AHR activator | FXN GAA850 act | esBAF inh | Wnt bcat act | MITF act
O=C(Nc1cccc(F)c1)c1ccc2c(c1)OCO2 | 56* | 5 | 78* | x | 51
COC(=O)c1cc(Br)c(=O)n(CCc2ccc(O)cc2)c1 | -2 | 0 | -8 | 1 | -7
COC(=O)c1cc(Br)c(=O)n(CCc2ccc(F)cc2)c1 | 56* | 0 | x | x | 7
COC(=O)c1[nH]c2cc(C)ccc2c1NC(=O)CN1CCN(C(=O)c2ccco2)CC1 | 67* | 1 | -6 | -10 | -16
Cc1cc(C)n2c(Nc3ccc4c(c3)OCCO4)c(-c3ccccc3)nc2n1 | 3 | -4 | 28 | 41* | x
Cc1ccc2c(COC(=O)c3ccccc3Br)cc(=O)oc2c1 | -1 | 4 | 54* | 1 | 118*
CCOc1ccc2nc(N3CCOCC3)nc(C)c2c1 | 42 | 5 | 34 | x | 99*
O=C(NC(=S)NC1CCCCC1)c1ccccc1 | 2 | 5 | 45* | 17 | 53
Nc1nccnc1C(=O)N/N=C/c1ccco1 | 3 | 4 | x | 16 | x
NC(=O)c1c(NC(=O)c2ccco2)sc2c1CCC2 | 76* | -3 | 103* | x | 62
CN(C)C(=O)[C@@H]1[C@@H](CO)[C@@H]2Cn3c(ccc(/C=C/c4ccccc4)c3=O)[C@@H]2N1C(=O)c1cnccn1 | x | x | -5 | x | x
C[C@@H]1CN([C@@H](C)CO)C(=O)c2cc(NS(=O)(=O)c3ccccc3)ccc2O[C@@H](C)CCCCO[C@@H]1CN(C)Cc1ccc2c(c1)OCO2 | x | x | 3 | x | x
Cc1cc(N)n2ncc(-c3ccc(F)cc3)c2n1 | 45 | 5 | 58* | x | 73
CCOC(=O)C(=O)c1c(-c2ccc(C)cc2)nc2ccccn12 | 0 | 0 | x | -1 | -3
O=[N+]([O-])c1ccc2nc(-c3cccnc3)[nH]c2c1 | 18 | 1 | 20 | 3 | 23
COc1ccc(S(=O)(=O)Nc2ccc3c(c2)CC(=O)N([C@@H](C)CO)C[C@H](C)[C@@H](CN(C)C(=O)NC(C)C)O3)cc1 | x | x | 3 | x | x
O=[N+]([O-])c1cc(-c2cnc3ccccc3n2)ccc1Cl | 30 | 3 | x | u | 18
COc1ccc(/C=C/C(=O)c2c(C)nc3ccccn23)cc1 | -3 | 2 | 69* | x | x
O=C(CSc1nc2ccccc2s1)NNC(=S)Nc1ccc(Cl)cc1 | 71* | -1 | x | 2 | 3
CO[C@H]1CN(C)C(=O)c2cc(NC(=O)Cc3ccccc3)ccc2OC[C@H](C)NC[C@H]1C | x | x | 5 | x | x
CC(C)CCNC(=O)C1CC(c2cccc([N+](=O)[O-])c2)=NO1 (stereo not given) | -1 | 0 | 6 | 2 | 2
S=c1[nH]c2cc3ccccc3cc2[nH]1 | 10 | 5 | x | -9 | -4
Cn1nc(-c2ccc(Cl)cc2)c2cc(C(=O)NCCN3CCOCC3)sc21 | 50* | 1 | -4 | -2 | -18
O=C(Cc1cccs1)NCc1cccc(CNC(=O)Cc2cccs2)c1 | -1 | 1 | -6 | -1 | 18
CCOc1ccccc1Nc1ncnc2ccc(Br)cc12 | 76* | 0 | x | 1 | 7
SMILES | AHR activator | FXN GAA850 act | esBAF inh | Wnt bcat act | MITF act
CCCCN(CC)CCNC(=O)c1cc2c(-c3ccc(Cl)cc3)nn(C)c2s1 | 43 | 1 | 1 | -5 | -66
Cc1ccc(S(=O)(=O)N2CCCN(C(=O)c3cc4ccccc4[nH]3)CC2)cc1 | 62* | 2 | x | 9 | -14
CO[C@H]1CN(C)C(=O)c2cc(NS(=O)(=O)CC(F)(F)F)ccc2OC[C@H](C)N(Cc2nccs2)C[C@H]1C | x | x | -1 | x | x
CCCc1nnc(NC(=O)c2cccc(OC)c2)s1 | 5 | 6 | 36 | 18 | 86*
COc1ccc(NC(=O)Nc2ccc3c(c2)[C@H]2C[C@H](CC(=O)N(C)C)O[C@H](CO)[C@H]2O3)cc1 | x | x | -2 | x | x
CC(C)NC(=O)N(C)C[C@@H]1Oc2ccc(NC(=O)Cn3cnnn3)cc2C(=O)N([C@@H](C)CO)C[C@@H]1C | x | x | 2 | x | x
O=C(Nc1ccc(O)c(-c2nc3ccccc3s2)c1)c1cccs1 | 74* | 0 | x | -1 | 2
O=C(NNC(=O)c1cc2ccccc2o1)c1ccc(Cl)cc1 | 1 | -2 | -1 | 1 | x
